Results published in the supplement of paper PMC9950053.
Counter-ions that a name gives are not always drawn.

Test system: Danio rerio larvae (5 dpf)
Experiment: 1-h baseline activity (% time moving, periods 1-6) minus DMSO control (percentage points); higher = more locomotor activity than DMSO larvae
Conditions: 10 µM; exposure time: 3 h pre-incubation + 3 h imaging
Description: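 Wild-type 5 dpf zebrafish larvae (n=48 per drug, 96-well plates, 28.5 °C) were exposed to Tocris FDA-approved library compounds at 10 µM (0.1% DMSO) for 3 h before and 3 h during imaging. Images were taken every 6 s during visual and acoustic stimuli, and larvae were tracked with Z-LaP Tracker. Each measure is the treated-group mean minus the DMSO control mean (n=844), in percentage points. This mapping covers compounds with 5-character plate codes.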

Structure (SMILES) | 1-h baseline activity
COCCc1ccc(OCC(O)CNC(C)C)cc1 (configuration not stated) [Metoprolol tartrate] | 3.15
CCc1nc(N)nc(N)c1-c1ccc(Cl)cc1 [Pyrimethamine] | -1.81
N#C[C@@H]1C[C@@H]2C[C@@H]2N1C(=O)[C@@H](N)C12CC3CC(CC(O)(C3)C1)C2 [Saxagliptin hydrochloride] | 2.3
O=c1n(CCCN2CCN(c3cccc(Cl)c3)CC2)nc2ccccn12 [Trazodone hydrochloride] | -3.8
Clc1ccc2nsnc2c1NC1=NCCN1 [Tizanidine hydrochloride] | -14
N#Cc1ccc2[nH]cc(CCCCN3CCN(c4ccc5oc(C(N)=O)cc5c4)CC3)c2c1 [Vilazodone hydrochloride] | -24.2
CC(=O)Nc1ccc(O)cc1 [Acetaminophen] | 6.48
COc1cc(N)c(Cl)cc1C(=O)NC1CCN(CCCOc2ccc(F)cc2)CC1OC (configuration not stated) [Cisapride] | -0.963
CC(=O)Oc1cc2c(s1)CCN(C(C(=O)C1CC1)c1ccccc1F)C2 (configuration not stated) [Prasugrel] | -2.32
CC(C)(C(=O)O)c1ccc(C(O)CCCN2CCC(C(O)(c3ccccc3)c3ccccc3)CC2)cc1 (configuration not stated) [Fexofenadine hydrochloride] | 5.08
CCCC1O[C@@H]2C[C@H]3[C@@H]4CCC5=CC(=O)C=C[C@]5(C)[C@H]4[C@@H](O)C[C@]3(C)[C@]2(C(=O)CO)O1 (some centres not stated) [Budesonide] | 3.74
CCCc1nn(C)c2c(=O)[nH]c(-c3cc(S(=O)(=O)N4CCN(C)CC4)ccc3OCC)nc12 [Sildenafil citrate] | -12.4
CNC(=O)c1cc(Oc2ccc(NC(=O)Nc3ccc(Cl)c(C(F)(F)F)c3)cc2)ccn1 [Sorafenib] | -0.439
CNS(=O)(=O)Cc1ccc2[nH]cc(CCN(C)C)c2c1 [Sumatriptan succinate] | 9.45
OCCN1C[C@H](O)[C@@H](O)[C@H](O)[C@H]1CO [Miglitol] | -2.34
NS(=O)(=O)c1cc2c(cc1Cl)NC(C1CC3C=CC1C3)NS2(=O)=O (configuration not stated) [Cyclothiazide] | 0.814
O=C1CCc2ccc(OCCCCN3CCN(c4cccc(Cl)c4Cl)CC3)cc2N1 [Aripiprazole] | 6.58
C[C@@H]1C[C@H]2[C@@H]3CCC4=CC(=O)C=C[C@]4(C)[C@@]3(F)[C@@H](O)C[C@]2(C)[C@@]1(O)C(=O)CO [Dexamethasone] | 15.7
C#CCN[C@@H]1CCc2ccccc21 [Rasagiline mesylate] | 4.3

Structure (SMILES) | 1-h baseline activity
COc1cc2nccc(Oc3ccc(NC(=O)C4(C(=O)Nc5ccc(F)cc5)CC4)cc3)c2cc1OC | 15.1
NC(=O)OCC(COC(N)=O)c1ccccc1 [Felbamate] | -2.82
CN(C)C(=N)NC(=N)N [Metformin hydrochloride] | -8.39
C[C@H]1O[C@H](O[C@H]2[C@H](O)[C@@H](O)[C@@H](O[C@H]3[C@H](O)[C@@H](O)C(O)O[C@@H]3CO)O[C@@H]2CO)[C@H](O)[C@@H](O)[C@@H]1N[C@H]1C=C(CO)[C@@H](O)[C@H](O)[C@H]1O (some centres not stated) [Acarbose] | -1.61
Cc1cc2c(s1)Nc1ccccc1N=C2N1CCN(C)CC1 [Olanzapine] | 6.18
CN[C@H]1CC[C@@H](c2ccc(Cl)c(Cl)c2)c2ccccc21 [Sertraline hydrochloride] | -24
CC[C@H]1OC(=O)[C@H](C)[C@@H](O[C@H]2C[C@@](C)(OC)[C@@H](O)[C@H](C)O2)[C@H](C)[C@@H](O[C@@H]2O[C@H](C)C[C@H](N(C)C)[C@H]2O)[C@](C)(O)C[C@@H](C)CN(C)[C@H](C)[C@@H](O)[C@]1(C)O [Azithromycin] | -12
OC(c1cc(C(F)(F)F)nc2c(C(F)(F)F)cccc12)C1CCCCN1 (configuration not stated) [Mefloquine hydrochloride] | -2.24
OCc1cc(C(O)CNCCCCCCOCCCCc2ccccc2)ccc1O (configuration not stated) [Salmeterol xinafoate] | 12.2
CNCc1ccc(-c2[nH]c3cc(F)cc4c3c2CCNC4=O)cc1 [Rucaparib camsylate] | -14.5
CCCCCCCN(CC)CCCC(O)c1ccc(NS(C)(=O)=O)cc1 (configuration not stated) [Ibutilide hemifumarate] | -6.03
COc1ccccc1OCC(O)CN1CCN(CC(=O)Nc2c(C)cccc2C)CC1 (configuration not stated) [Ranolazine dihydrochloride] | 8.63
CC(C)COCC(CN(Cc1ccccc1)c1ccccc1)N1CCCC1 (configuration not stated) [Bepridil hydrochloride] | -2.55
COc1cc([C@@H]2c3cc4c(cc3[C@@H](O[C@@H]3O[C@@H]5CO[C@@H](C)O[C@H]5[C@H](O)[C@H]3O)[C@H]3COC(=O)[C@H]23)OCO4)cc(OC)c1O [Etoposide] | 4.86
CN(C)CCc1c[nH]c2ccc(C[C@H]3COC(=O)N3)cc12 [Zolmitriptan] | 6.44
O=C(O)C[C@H](O)C[C@H](O)/C=C/c1c(C2CC2)nc2ccccc2c1-c1ccc(F)cc1 [Pitavastatin calcium] | -1.53
COc1ccccc1Oc1c(NS(=O)(=O)c2ccc(C(C)(C)C)cc2)nc(-c2ncccn2)nc1OCCO [Bosentan] | 1.43
CC(C)OC(=O)C(C)(C)Oc1ccc(C(=O)c2ccc(Cl)cc2)cc1 [Fenofibrate] | 6.92
